Experimental data reported in publication PMC10726135, “HNF4α isoforms regulate the circadian balance between carbohydrate and lipid metabolism in the liver”.
Over roughly 18,000 sequences, “log2 normalized intensity” has its median near 0.36; the highest 2% begin near 7.3. What follows is part of a selection rich in the highest values, with near analogues and random picks from the rest.

target: T1, HNF4alpha8 (COS-7 nuclear extract) (Homo sapiens, UniProt P41235-5 1-452); experiment: protein-binding microarray; COS-7 nuclear extract on double-stranded Agilent 4x180k PBM; binding buffer, salt, pH and temperature not given in the material; high values mean tight binding; details: chain copies: 2; label: 3' end of strand 1 on the slide; dsDNA, one strand shown
T1 sequence: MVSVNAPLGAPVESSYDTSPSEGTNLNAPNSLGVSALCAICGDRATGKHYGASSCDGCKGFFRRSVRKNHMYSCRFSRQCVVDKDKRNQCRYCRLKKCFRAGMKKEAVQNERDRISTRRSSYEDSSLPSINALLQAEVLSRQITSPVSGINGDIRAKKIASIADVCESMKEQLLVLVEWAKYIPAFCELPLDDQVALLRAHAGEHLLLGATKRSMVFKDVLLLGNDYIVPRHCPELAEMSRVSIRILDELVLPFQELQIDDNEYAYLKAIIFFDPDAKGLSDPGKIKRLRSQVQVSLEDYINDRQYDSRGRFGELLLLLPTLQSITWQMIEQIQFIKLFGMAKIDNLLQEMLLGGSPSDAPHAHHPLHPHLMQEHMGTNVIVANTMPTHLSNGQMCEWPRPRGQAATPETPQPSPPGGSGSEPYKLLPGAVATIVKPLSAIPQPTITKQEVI
How it was run: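 COS-7 cells were transiently transfected by CaPO4 with an expression vector for a human HNF4α isoform, and nuclear extracts were prepared from them. The extracts were applied to a custom Agilent SurePrint G3 4x180k array of double-stranded ~60-nt oligonucleotides, with ~44,000 test sequences spotted in quadruplicate. An Agilent G2565CA scanner imaged bound HNF4α at 2-µm resolution. Binding signal is the background-corrected, normalized gProcessedSignal from Agilent software.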

Sequence | binding signal [log2 normalized intensity]
TCAATGGCCCCAGTGCACGTGCATGAGGCCGCCTAGGGAGATTAGAGTATCGGTCGA | -0.475
ACCTGGAACTGAAAGAGACCTTTGACATCAGCCTAGGGAGATTAGAGTATCGGTCGA | 5.23
GGGGCCCCATCGACCTTTGCTCCCGACTCTGCCTAGGGAGATTAGAGTATCGGTCGA | 8.88
CCCGGACCAGGCCGGGTCACGTGGGTCCAGGCCTAGGGAGATTAGAGTATCGGTCGA | 3.63
GAGGCTTTGAGTCATTGAGGCTTTGCCTTAGCCTAGGGAGATTAGAGTATCGGTCGA | -0.699
AGGAGGCACTGATAAGCGTATTTCAACCTTGCCTAGGGAGATTAGAGTATCGGTCGA | 0.651
TGACCTGGTACTATGACCTTTCACCTTTTAGCCTAGGGAGATTAGAGTATCGGTCGA | 7.78
ATATCCTGACTGCTGACCTTTAAGCCTATAGCCTAGGGAGATTAGAGTATCGGTCGA | 4.7
AGACTCAGCATGTCTTCTGACCTTTGGCAAGCCTAGGGAGATTAGAGTATCGGTCGA | 6.98
AAGATAATGGGTCCGAAGGTCAGCTGACCAGCCTAGGGAGATTAGAGTATCGGTCGA | 5.57
CGGTCAGCTGCTTGACTTAGTACATGGCCTGCCTAGGGAGATTAGAGTATCGGTCGA | 0.903
CCACTTTGAATCAGGAGAGCATCTGAGTGTGCCTAGGGAGATTAGAGTATCGGTCGA | 0.742
AGGTGACCTTTGCTCCGGTTCCCAATAAGTGCCTAGGGAGATTAGAGTATCGGTCGA | 5.71
CTTCCATATAACCCTTGAACCTTCTTCTTGGCCTAGGGAGATTAGAGTATCGGTCGA | 4.81
CCTTACCTCCATTAACTAACCTTTGAACCAGCCTAGGGAGATTAGAGTATCGGTCGA | 7.58
CCTTTGGTGCCTCTTTTTTCTTGTTGACTTGCCTAGGGAGATTAGAGTATCGGTCGA | 1.91
AAAATATGGACTTTGGAATTAAGAAAAGCTGCCTAGGGAGATTAGAGTATCGGTCGA | 5.77
GAACAGGTCAAAGGTCAGTTTCTTTAAGACGCCTAGGGAGATTAGAGTATCGGTCGA | 7.63
AGTATATTGGCTTGGCTGTGTCCCTTGACCGCCTAGGGAGATTAGAGTATCGGTCGA | 3.67
AAGTTCATGGAAAGTTTCACTTTCTCTTATGCCTAGGGAGATTAGAGTATCGGTCGA | 0.0777
TTCCCTTGGAATGCCAGATGACCTTTGCCCGCCTAGGGAGATTAGAGTATCGGTCGA | 10.2
GGAATGTCTGACCAACCTGTCCAAAGGTCAGCCTAGGGAGATTAGAGTATCGGTCGA | 8.5
GGGCAAATCTGAGGTCAAAGCTGTCAGAGAGCCTAGGGAGATTAGAGTATCGGTCGA | -0.316

Sequence | binding signal [log2 normalized intensity]
GGGAAGCTGTGTGAAGTGACTTGCCCTGTTGCCTAGGGAGATTAGAGTATCGGTCGA | 2.3
AGATGGGGTGAACTTTGGACCACATATAGAGCCTAGGGAGATTAGAGTATCGGTCGA | 7.98
GACATCTGGAAATGTTTGTAGGGACTTTGAGCCTAGGGAGATTAGAGTATCGGTCGA | 5.1
GGCTGATGACCTTTGACTGAGATGGGAGCAGCCTAGGGAGATTAGAGTATCGGTCGA | 4.58
CTCAAAGTCTAACCCAACTAAGAACACAGTGCCTAGGGAGATTAGAGTATCGGTCGA | 1.24
AGTTTGGTGGACTTTGGCCGTGAAGCCGTCGCCTAGGGAGATTAGAGTATCGGTCGA | 6.75
GGGGCGATGCTTCCAAAGTCCACAGTCCCCGCCTAGGGAGATTAGAGTATCGGTCGA | 3.92
AAATTATTACTCCCACCGTGTGTGCACTTTGCCTAGGGAGATTAGAGTATCGGTCGA | 3.9
TTGGACTTTGACCTCCAAAATTATAAGTCAGCCTAGGGAGATTAGAGTATCGGTCGA | 8.58
AATGTTTGTAGGGACTTTGACCCCTAAAACGCCTAGGGAGATTAGAGTATCGGTCGA | 9.59
TCTTATTTACCGAAATGTGGGTGAGGCTGTGCCTAGGGAGATTAGAGTATCGGTCGA | 1.67
ATGAGATACCCATTCACATGACCTTTGTCCGCCTAGGGAGATTAGAGTATCGGTCGA | 8.96
CTTTGGACTTTTGAACTAAGGCTGGAATGAGCCTAGGGAGATTAGAGTATCGGTCGA | 3.69
CAGGGAGCCCTTATATCCACATGGGTCCAAGCCTAGGGAGATTAGAGTATCGGTCGA | 3.03
ATTGTGAAACGTTTGAATTCTTGCCTATCCGCCTAGGGAGATTAGAGTATCGGTCGA | -0.841
TAAGACTAACCTTTGACCATCCACGGATGCGCCTAGGGAGATTAGAGTATCGGTCGA | 5.5
ACAGCACTTAGGGTTCAAAGGTTGTTGAGCGCCTAGGGAGATTAGAGTATCGGTCGA | 6.67
GGAGACCTGAAACTAGACCAAGAAGACTTTGCCTAGGGAGATTAGAGTATCGGTCGA | -0.267
ATCTGACCTTTGGTTAACTTCTTAACTTGGGCCTAGGGAGATTAGAGTATCGGTCGA | 3.5
CACTGTCTCAGGGTCCACATTCCAGGAATAGCCTAGGGAGATTAGAGTATCGGTCGA | 2.44
TGCAGCCCTGCCACTCTTTTTTAGACTTTGGCCTAGGGAGATTAGAGTATCGGTCGA | 4.39
AAAGATGTTTAAATAGTGATAATGGATGGCGCCTAGGGAGATTAGAGTATCGGTCGA | 0.702
ATCTTATCAGCAAGGGCATTTGCGTAGGCTGCCTAGGGAGATTAGAGTATCGGTCGA | -0.794
